Assay [1] can be described thus: binders of probe aFSTL3 on microarray, primary screen, stem cell growth factor project, biochemical, small-molecule microarray, fluorescence 635/667 (AID 1064).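 Also: measures binding of the biotinylated anti-FSTL3 antibody to printed compounds.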 The following applies: higher = more signal.
A short description of assay [2]: binders from COS7 lysate, DM2A8 probe, primary screen, torsin A project, cell lysate, small-molecule microarray, fluorescence 635/667 (AID 1065). The following applies: higher = more signal, COS7 lysate expressing mutant human TOR1A.
A short description of assay [3]: binders of probe aFGF2 on microarray, primary screen, stem cell growth factor project, biochemical, small-molecule microarray, fluorescence 635/667 (AID 1067).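 Also: measures binding of biotinylated aFGF2 protein to printed compounds on slides; z-score merges feature fluorescence and signal-to-noise across triplicate slides.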 The conditions noted are these: higher = more signal.
Assay [4] can be described thus: binders of probe aFGF10 on microarray, primary screen, stem cell growth factor project, biochemical, small-molecule microarray, fluorescence 635/667 (AID 1071).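 Also: score merges 667 nm spot intensity and signal to noise from triplicate slides.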 The conditions noted are these: higher = more signal.
In assay [5] the target is Neurogenic locus notch homolog protein 2 (Homo sapiens) (UniProt Q04721). The assay is described as follows: Notch2 binders on small-molecule microarrays, primary screen, biochemical, small-molecule microarray, 635 nm fluorescence, stem cell growth factors (AID 1073). The conditions noted are these: Notch2 binding, higher = more signal.
Assay [6] deals with Pro-neuregulin-1, membrane-bound isoform (Homo sapiens) (UniProt Q02297). The assay is described as follows: NRG1 binders on small-molecule microarrays, primary screen, psychiatric disease protein project, biochemical, small-molecule microarray, fluorescence 635/667 (AID 1075).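 Also: score combines 667 nm spot fluorescence with signal to noise.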 The conditions noted are these: NRG1 binding, 635 nm fluorescence, higher = more signal.
Pro-neuregulin-1, membrane-bound isoform (Homo sapiens), sequence (Q02297 whole entry, looked up, the tested form may be a part, canonical isoform): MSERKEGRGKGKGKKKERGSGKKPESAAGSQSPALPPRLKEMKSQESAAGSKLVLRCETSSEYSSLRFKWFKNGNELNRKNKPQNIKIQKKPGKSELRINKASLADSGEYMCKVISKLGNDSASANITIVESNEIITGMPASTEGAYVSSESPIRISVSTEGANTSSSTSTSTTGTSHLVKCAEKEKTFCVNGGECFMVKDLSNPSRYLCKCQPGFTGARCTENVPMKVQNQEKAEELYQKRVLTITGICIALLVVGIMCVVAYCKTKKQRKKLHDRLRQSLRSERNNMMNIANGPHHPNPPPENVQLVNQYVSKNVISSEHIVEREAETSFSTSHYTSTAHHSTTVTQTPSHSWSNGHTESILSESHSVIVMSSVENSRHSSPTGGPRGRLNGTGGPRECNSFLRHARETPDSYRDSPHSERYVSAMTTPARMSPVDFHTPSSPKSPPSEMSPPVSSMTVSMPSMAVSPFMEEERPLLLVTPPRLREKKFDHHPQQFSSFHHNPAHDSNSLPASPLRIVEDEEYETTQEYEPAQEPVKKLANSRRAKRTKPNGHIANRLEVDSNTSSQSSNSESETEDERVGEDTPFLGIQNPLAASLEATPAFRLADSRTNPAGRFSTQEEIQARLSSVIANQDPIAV
The test system of assay [7] is Neuregulin-1 EGF-like domain. The experiment in a line: binders of neuregulin-1 EGF-like domain, primary screen, biochemical, small-molecule microarray, 635 nm fluorescence (AID 1081).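 Also: binding of the protein to compounds printed on small-molecule microarray slides.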 The conditions noted are these: small-molecule microarray binding, higher = more signal.
A short description of assay [8]: FRG1 promoter luciferase signal modulators, primary screen, FRG1 inhibition for FSHD, cell-based, C2C12 myotubes, firefly/Renilla luciferase, luminescence (AID 1084). The following applies: higher = more signal, called active from +8 up or from −8 down.
Assay [9] in a line: binders of probe aFST on microarray, primary screen, stem cell growth factor project, biochemical, small-molecule microarray, fluorescence 635/667 (AID 1086).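 Also: score merges 667 nm fluorescence with signal-to-noise of each printed compound spot.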 The following applies: higher = more signal.
Assay [10] can be described thus: binders of probe aHhip on microarray, primary screen, stem cell growth factor project, biochemical, small-molecule microarray, fluorescence 635/667 (AID 1087).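 Also: score merges spot fluorescence at 667nm with spot signal to noise ratio.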 The following applies: higher = more signal.
The test system of assay [11] is PRMT1 (protein arginine N-methyltransferase 1). The experiment in a line: PRMT1 binders on small-molecule microarrays, primary screen, biochemical, small-molecule microarray, 635 nm fluorescence (AID 1088).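 Also: binding of Prmt1 protein to compounds spotted on small-molecule microarray slides.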 The conditions noted are these: small-molecule microarray binding, higher = more signal.
Assay [12] can be described thus: yeast growth modulation, basal conditions, primary screen, YJM789 clinical isolate, OD600, 24 h (AID 1089).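 Also: growth of clinical yeast isolate S. cerevisiae YJM 789 seeded 1000 cells per well; test concentration not given here.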 The conditions noted are these: S. cerevisiae YJM789 growth, higher = more signal, called active from +8 up or from −8 down.
The nature of assay [13]: fission yeast growth modulation, primary screen, strain 972, OD600, 24 h, no modulator (AID 1090).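 Also: basal condition with compound alone and no growth modifier present; test concentration not given here.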 The conditions noted are these: S. pombe 972 growth, higher = more signal, called active from +8 up or from −8 down.
Assay [14] in a line: S. cerevisiae growth modulation with rapamycin, primary screen, strain BY4716, OD600, 96 h (AID 1091). Also: test concentration not given here. The following applies: higher = more signal, called active from +8 up or from −8 down.
The target of assay [15] is Torsin-1A-interacting protein 2 (Homo sapiens) (UniProt Q8NFQ8). The experiment in a line: LULL1 binders on small-molecule microarray, primary screen, cell lysate, human LULL1 lysate, 635/667 nm fluorescence (AID 1092).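 Also: probe is lysate of COS7 cells overexpressing human LULL1; score merges per-feature 667 nm fluorescence with signal-to-noise.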 The conditions noted are these: hLULL1 lysate binding, 635 nm fluorescence, higher = more signal.
Torsin-1A-interacting protein 2 (Homo sapiens), sequence (Q8NFQ8 whole entry, looked up): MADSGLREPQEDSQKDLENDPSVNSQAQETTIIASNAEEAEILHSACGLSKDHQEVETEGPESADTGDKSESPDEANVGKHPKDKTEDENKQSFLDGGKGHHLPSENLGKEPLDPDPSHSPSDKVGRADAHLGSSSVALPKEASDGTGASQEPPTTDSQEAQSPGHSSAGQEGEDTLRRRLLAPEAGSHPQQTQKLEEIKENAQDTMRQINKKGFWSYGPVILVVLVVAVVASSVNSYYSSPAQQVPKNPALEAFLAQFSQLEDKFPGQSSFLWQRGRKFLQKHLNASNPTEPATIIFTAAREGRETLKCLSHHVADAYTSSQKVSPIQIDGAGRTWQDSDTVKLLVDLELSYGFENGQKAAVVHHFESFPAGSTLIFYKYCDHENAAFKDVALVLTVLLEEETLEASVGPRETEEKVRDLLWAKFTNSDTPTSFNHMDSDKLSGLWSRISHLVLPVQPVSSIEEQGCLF
A short description of assay [16]: E. coli growth modulation, two-sided OD650, primary screen, E. coli filamentation project, strain DRC41, 24 h (AID 1093).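 Also: MC1000 strain lacking acrAB efflux and sulA so SOS filamentation is blocked; test concentration not given here.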 The conditions noted are these: OD650, 24 h, higher = more signal, called active from +8 up or from −8 down.
The nature of assay [17]: small-molecule microarray binders of probe aLefty2, primary screen, biochemical, biotinylated probe, 635/667 nm fluorescence (AID 1094).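 Also: score merges spot fluorescence near 667 nm with spot signal-to-noise ratio.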 The conditions noted are these: higher = more signal.
Assay [18] deals with Noggin (protein binding on small-molecule microarray). The experiment in a line: Noggin binders on small-molecule microarray, primary screen, biochemical, 635/667 nm fluorescence (AID 1095).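 Also: score merges 667 nm feature fluorescence with signal to noise over triplicate slides.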 The following applies: 635 nm fluorescence, higher = more signal.
Assay [19] has as its target Neurogenic locus notch homolog protein 3 (Homo sapiens) (UniProt Q9UM47). The assay is described as follows: NOTCH3 binders on small-molecule microarray, primary screen, biochemical, 635/667 nm fluorescence (AID 1096). The conditions noted are these: NOTCH3 binding, 635 nm fluorescence, higher = more signal.
A short description of assay [20]: small-molecule microarray binders of probe aEGFR, primary screen, biochemical, biotinylated probe, 635/667 nm fluorescence (AID 1097).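 Also: probe is a biotinylated anti-EGFR antibody binding compounds printed on slides; score combines fluorescence near 667 nm and signal to noise of each spot.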 The conditions noted are these: higher = more signal.

Activity calls are given as the source filed them.

Neurogenic locus notch homolog protein 3 (Homo sapiens), sequence (Q9UM47 whole entry, looked up): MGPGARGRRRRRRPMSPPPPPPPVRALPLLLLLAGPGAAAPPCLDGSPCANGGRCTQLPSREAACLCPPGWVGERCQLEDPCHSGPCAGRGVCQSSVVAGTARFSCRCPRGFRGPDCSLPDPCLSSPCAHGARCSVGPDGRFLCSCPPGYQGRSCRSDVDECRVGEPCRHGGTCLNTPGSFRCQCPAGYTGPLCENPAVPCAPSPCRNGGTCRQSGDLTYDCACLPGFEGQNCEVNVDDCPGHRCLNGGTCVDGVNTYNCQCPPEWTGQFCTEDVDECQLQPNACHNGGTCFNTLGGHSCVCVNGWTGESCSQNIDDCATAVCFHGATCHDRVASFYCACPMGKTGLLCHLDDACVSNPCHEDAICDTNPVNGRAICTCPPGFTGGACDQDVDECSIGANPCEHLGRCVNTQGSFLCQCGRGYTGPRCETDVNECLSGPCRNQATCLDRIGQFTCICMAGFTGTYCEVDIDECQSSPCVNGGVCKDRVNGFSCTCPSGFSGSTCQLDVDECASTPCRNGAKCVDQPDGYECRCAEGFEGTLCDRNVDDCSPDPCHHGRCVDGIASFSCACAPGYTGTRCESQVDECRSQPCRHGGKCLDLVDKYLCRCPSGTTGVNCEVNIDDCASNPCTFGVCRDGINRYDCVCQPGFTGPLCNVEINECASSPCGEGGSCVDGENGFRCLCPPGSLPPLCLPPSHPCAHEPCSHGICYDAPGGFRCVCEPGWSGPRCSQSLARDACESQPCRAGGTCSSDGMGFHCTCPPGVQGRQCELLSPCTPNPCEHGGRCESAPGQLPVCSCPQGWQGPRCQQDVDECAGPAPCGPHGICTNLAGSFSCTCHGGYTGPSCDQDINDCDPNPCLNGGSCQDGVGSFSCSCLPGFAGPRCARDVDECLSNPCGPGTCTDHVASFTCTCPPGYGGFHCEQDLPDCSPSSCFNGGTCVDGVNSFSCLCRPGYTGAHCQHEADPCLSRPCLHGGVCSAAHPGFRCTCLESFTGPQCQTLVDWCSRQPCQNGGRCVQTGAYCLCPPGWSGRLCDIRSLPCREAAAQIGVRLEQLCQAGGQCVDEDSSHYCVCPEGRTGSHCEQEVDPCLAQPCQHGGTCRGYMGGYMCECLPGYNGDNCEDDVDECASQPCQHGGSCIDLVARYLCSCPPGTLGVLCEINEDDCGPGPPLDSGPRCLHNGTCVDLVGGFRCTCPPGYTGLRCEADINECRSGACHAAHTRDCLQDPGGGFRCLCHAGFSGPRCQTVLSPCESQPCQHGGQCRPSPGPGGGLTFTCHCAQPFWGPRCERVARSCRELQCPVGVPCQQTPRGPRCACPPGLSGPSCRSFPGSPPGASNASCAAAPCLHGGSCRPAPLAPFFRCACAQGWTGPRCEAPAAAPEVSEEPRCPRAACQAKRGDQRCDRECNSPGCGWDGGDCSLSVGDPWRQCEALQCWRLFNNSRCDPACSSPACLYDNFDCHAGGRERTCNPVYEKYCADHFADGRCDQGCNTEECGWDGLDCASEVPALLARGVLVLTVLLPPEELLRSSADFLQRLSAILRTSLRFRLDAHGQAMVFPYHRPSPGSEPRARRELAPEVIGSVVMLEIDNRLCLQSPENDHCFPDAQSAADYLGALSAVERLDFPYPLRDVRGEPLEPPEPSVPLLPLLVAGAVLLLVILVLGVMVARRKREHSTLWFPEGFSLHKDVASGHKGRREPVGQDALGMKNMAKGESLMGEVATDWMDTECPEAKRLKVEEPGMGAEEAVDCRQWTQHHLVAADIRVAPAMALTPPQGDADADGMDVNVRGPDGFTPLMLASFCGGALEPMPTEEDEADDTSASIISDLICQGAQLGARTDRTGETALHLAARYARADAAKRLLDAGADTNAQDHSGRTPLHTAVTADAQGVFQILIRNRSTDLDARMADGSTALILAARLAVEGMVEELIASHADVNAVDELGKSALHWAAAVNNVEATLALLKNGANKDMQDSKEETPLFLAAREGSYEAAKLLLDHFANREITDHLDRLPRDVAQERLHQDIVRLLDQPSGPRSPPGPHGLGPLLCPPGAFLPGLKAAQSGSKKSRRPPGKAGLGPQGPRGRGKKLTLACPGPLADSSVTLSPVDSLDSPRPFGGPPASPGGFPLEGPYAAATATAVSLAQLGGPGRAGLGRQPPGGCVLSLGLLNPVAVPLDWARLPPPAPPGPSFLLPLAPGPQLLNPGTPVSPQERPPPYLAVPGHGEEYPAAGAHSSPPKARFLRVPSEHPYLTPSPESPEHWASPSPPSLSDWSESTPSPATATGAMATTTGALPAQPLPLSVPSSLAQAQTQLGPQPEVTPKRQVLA

In the case of `COc1cc(C(O)C2C=CC3C(=O)N(c4ccccc4)C(=O)C3N2Nc2ccccc2F)cc(OC)c1OC` (stereo not given), the composite z-score in assay [1] was -0.0643; in assay [2], 0.155; in [3], 0.0253; in assay [4], 0.935; in assay [5], 1.64; in assay [6] it was 1.93. Moreover, the composite z-score in [7] was 1.29; in assay [9], 0.612; in assay [10], 0.252; in assay [11], 1.54; in [15], 3.58; in assay [17], 0.122. Moreover, the composite z-score in [18] is 0.334; in [19] it was 1.09; in [20], -0.027. Also, the z-score was 1.26 (inactive) in assay [8]; 0.785 (inactive) in assay [12]; 0.578 (inactive) in assay [13]; 1.32 (inactive) in [14]; -0.629 (inactive) in assay [16].

With `COC(=O)[C@@]1(Cc2ccc(OC)cc2)[C@H]2c3cc(C(=O)N4CCCC4)n(Cc4ccc(Cl)c(C(F)(F)F)c4)c3C[C@H]2CN1C(=O)c1ccccc1`, the composite z-score in assay [1] was 0.608; in assay [2], 0.673; in assay [3], 0.243; in assay [4], 0.437; in [5], 1.64; in assay [6], 2. Also, the composite z-score is 0.605 in [7]; 1.53 in assay [9]; 0.132 in assay [10]; 1 in [11]; 3.59 in assay [15]; 0.711 in assay [17]. Besides, the composite z-score was -0.109 in assay [18], 1.03 in [19] and 0.0788 in assay [20]. The z-score is -2.87 (inactive) in assay [8]; -1.21 (inactive) in [12]; 1.37 (inactive) in assay [13]; 0.509 (inactive) in [14]; -0.304 (inactive) in [16].

As to `CN(C)CCCC[C@@H]1NC(=O)[C@@H]2C[C@H](C(=O)NCCCCCN)[C@H](c3cccc(OCCO)c3)N2C1=O`, the composite z-score in [1] was -0.439; in assay [2] it was 1.75; in [3], -0.121; in assay [4], 0.549; in assay [5] it was 0.549; in [6], 1.09. Also, the composite z-score was 1.35 in [7]; 0.153 in assay [9]; 0.0722 in [10]; 1.32 in assay [11]; 1.96 in [15]; -0.0592 in [17]. The results for the composite z-score in assay [18], in assay [19] and in [20] were 1.17, 1.04 and -0.0943, respectively. Further, the z-score was -1.02 (inactive) in [8]; -5.45 (inactive) in assay [12]; -3.9 (inactive) in assay [13]; -0.962 (inactive) in [14]; 2.65 (inactive) in [16].

With `C=CCOC(=O)[C@@H]1[C@H]2C(=O)O[C@H](c3ccccc3)[C@H](c3ccccc3)N2[C@H](c2ccc(OCCOC(=O)[C@H]3C[C@H]4C(=O)NCC(=O)N4[C@H]3c3cccc(OCCO)c3)cc2)[C@@]12C(=O)Nc1ccc(I)cc12`, the composite z-score was -0.0708 in [1]; 0.727 in assay [2]; -0.0383 in [3]; -0.0265 in assay [4]; 0.593 in assay [5]; 1.16 in assay [6]. For the same compound, the composite z-score in assay [7] was 1.23; in assay [9], 0.275; in assay [10], -0.0296; in assay [11], 1.54; in [15], 2.7; in [17] it was -0.0809. Besides, the results for the composite z-score in [18], in assay [19] and in assay [20] were 0.963, 1.1 and 0.0712, respectively. Moreover, the z-score in assay [8] was 0.779 (inactive); in assay [12], 0.787 (inactive); in assay [13] it was 1.44 (inactive); in assay [14], 3.6 (inactive); in [16], 0.002 (inactive).

For `O=C(NC1CC1)[C@@H]1c2ccccc2C(=O)N(Cc2ccc(OC(F)(F)F)cc2)[C@H]1c1ccc(CO)cc1`, the composite z-score was 0.0273 in assay [1]; 0.314 in [2]; -0.0418 in assay [3]; -0.0789 in assay [4]; 0.354 in assay [5]; 1.38 in assay [6]. For the same compound, the composite z-score is 0.793 in assay [7]; 0.0427 in assay [9]; -0.0994 in [10]; 0.696 in [11]; 1.76 in assay [15]; -0.0943 in assay [17]. The results for the composite z-score in assay [18], in [19] and in [20] were 0.818, 0.377 and -0.0679, respectively. Further, the z-score in assay [8] was -0.859 (inactive); in assay [12], -0.112 (inactive); in assay [13] it was -0.636 (inactive); in assay [14], -1.51 (inactive); in assay [16], 0.577 (inactive).
